Assay outcomes as filed in PubChem BioAssay.
Shown are actives, neighbours in structure and some others; about 12% of the full set was active somewhere.
Pf growth 96h: P. falciparum growth inhibition at 96 hour, primary screen for plastid delayed-death inhibitors. hit rate 6.9% among 320,000. AID 504834. Potency, µM (series often up to 28.7 µM), without a hit: top-dose activity change, negative = inhibition, actives largely listed as inhibitors. P. falciparum luciferase reporter growth, 96 h; note: % is set by controls: 0 for no effect and ±100 for the full control effect
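Delayed-death screen, second-generation endpoint: infected erythrocytes, 2% hematocrit, 0.05% parasitemia final; 96 hours at 37 C, 5% CO2; luciferase detection reagent; luminescence decrease equals reduced growth.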
SARS PLpro yeast: SARS-CoV PLP inhibition in yeast; Potency, µM (doses to about 32.9 µM), without a hit: top-dose activity, positive = growth rescue, usual class: activators; AID 485353; S. cerevisiae expressing SARS-CoV PLpro, growth rescue; hit rate 0.19% among 330,000; calls by dose curve; note: 0% is about no effect; nearly all actives have a fitted effect of over 55% in size
Sm TGR block: S. mansoni TGR enzyme inhibition | purified TGR, DTNB reduction, TNB absorbance 405 nm | AID 485364 | Potency, µM (doses to about 114 µM), without a hit: at the highest dose activity change, negative = inhibition, usual class: inhibitors | hit rate 3% among 360,000 | Q962Y6; note: % is set by controls: 0 for no effect and ±100 for the full control effect; nearly all actives have a fitted effect of over 60% in size
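First, TGR (20 nM dispensed) and NADPH were mixed with compound. Second, a 15 min room-temperature incubation followed. Third, further NADPH and then DTNB were added to start the reaction. Finally, TNB absorbance was monitored kinetically.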
AmpC detergent: AmpC beta-lactamase inhibition with detergent present; P00811; AmpC hydrolysis of nitrocefin, absorbance 480 nm, 0.01% Triton; Potency, µM (titrated, usually from 114 µM), for the others: at the highest dose activity change, negative = inhibition, usual class: inhibitors; hit rate 0.041% among 370,000; AID 485294;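 note: 0% = no-compound wells and -100% = no-enzyme wells; nearly all actives have a fitted effect of over 25% in size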
Target sequence (P00811 whole entry, looked up): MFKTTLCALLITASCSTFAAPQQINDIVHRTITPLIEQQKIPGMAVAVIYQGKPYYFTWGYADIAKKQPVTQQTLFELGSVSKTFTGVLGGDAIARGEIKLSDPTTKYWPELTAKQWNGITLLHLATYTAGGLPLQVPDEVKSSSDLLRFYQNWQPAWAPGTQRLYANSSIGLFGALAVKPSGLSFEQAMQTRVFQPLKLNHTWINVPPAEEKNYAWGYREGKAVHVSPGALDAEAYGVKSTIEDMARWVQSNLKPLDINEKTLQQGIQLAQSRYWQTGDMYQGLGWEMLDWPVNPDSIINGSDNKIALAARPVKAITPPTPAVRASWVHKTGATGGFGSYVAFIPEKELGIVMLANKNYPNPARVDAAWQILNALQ
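AmpC (5.3 nM in the dispensed reagent) in 20 mM phosphate pH 7.0 with 0.01% (detergent screen) or 0.0001% Triton X-100 was preincubated with compounds for 15 min at room temperature. Nitrocefin was then added from an 800 uM solution, and hydrolysis was followed at 480 nm.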
Pf growth 48h: P. falciparum growth inhibition at 48 hours (one generation) | P. falciparum luciferase growth in erythrocytes, 48 h | Potency, µM (titrated, usually from 28.7 µM), for the others: top-dose activity change, negative = inhibition, actives largely listed as inhibitors | hit rate 5.9% among 310,000; note: % is set by controls: 0 for no effect and ±100 for the full control effect
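Erythrocytes infected with P. falciparum carrying an integrated firefly luciferase reporter (2% hematocrit, 0.1% parasitemia final) were exposed to compounds in RPMI 1640 with 0.5% Albumax at 37 C, 5% CO2. Growth inhibition was scored as reduced luminescence.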
AmpC inh no detg: AmpC beta-lactamase inhibition without detergent. Potency, µM (top dose mostly 57.1 µM), without a hit: at the top dose activity change, negative = inhibition, hits mostly inhibitors. P00811. AmpC nitrocefin hydrolysis, absorbance 480 nm, 0.0001% Triton. hit rate 0.52% among 330,000;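 note: plate controls were no compound for no effect and no enzyme for full effect; nearly all actives have a fitted effect of over 20% in size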
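AmpC (5.3 nM in the dispensed reagent) in 20 mM phosphate pH 7.0 with 0.01% (detergent screen) or 0.0001% Triton X-100 was preincubated with compounds for 15 min at room temperature. Nitrocefin was then added from an 800 uM solution, and hydrolysis was followed at 480 nm.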
* marks the source's active call; other numbers are inactive results; ? = inconclusive; · = no result shown; [ ] = dose if it differs, or a comment. Unless noted, calls come from the whole dose curve; as a rule, active = well fitted curve in the direction sought with a large enough effect; inconclusive = small, poorly fitted or top-dose-only effect, or another doubt; inactive = no such curve, though single readings can be large; an effect the other way counts as inactive or inconclusive. Potency is the fitted concentration of half-maximal effect.

SMILES	Pf growth 96h	SARS PLpro yeast	Sm TGR block	AmpC detergent	Pf growth 48h	AmpC inh no detg
CC(C)CCOP(=O)(c1ccc(N(C)C)cc1)C(O)c1c(Cl)cccc1Cl (stereo not drawn)	11.7µM*	-2.2%	-20.9%	1.8%	10.4µM*	31.6%
CN1CCN(C2=Cc3ccccc3Sc3cc(F)c(Cl)cc32)CC1	?	-20.5%	0.0%	?	5.22µM*	141.9%
CCCOP(=O)(c1ccc(N(C)C)cc1)C(O)c1c(Cl)cccc1Cl (stereo not drawn)	8.28µM*	-2.8%	0.0%	0.7%	?	32.3%
CCOc1ccccc1CN1CCN(Cc2cccc3nonc23)CC1CCO (stereo not drawn)	?	-1.2%	-9.7%	-2.4%	-15.5%	-40.3%
Cc1ccc(-c2nc(CS(=O)(=O)CC(=O)NC3CCCCC3C)c(C)o2)cc1 (stereo not drawn)	63.5%	7.2%	35.5µM*	-14.7%	·	1.7%
COc1ccc(CN2CCN(Cc3ccc(C)cc3)C(CCO)C2)cc1OC (stereo not drawn)	-3.8%	0.3%	-0.1%	3.8%	-23.2%	39.5%
COc1ccc(C(=O)/C(C#N)=N/Nc2ccc([N+](=O)[O-])cc2)cc1	?	-1.0%	·	-5.5%	13.1µM*	-39.3%
C=C[C@@H]1CN2CC[C@H]1C[C@H]2[C@H](O)c1ccnc2ccccc12	0.0536µM*	·	·	·	0.135µM*	·
COc1ccc(C(=O)NCC(=O)OCc2cc(=O)n3nc(C4CCCCC4)sc3n2)cc1	·	·	2.3%	-5.6%	·	·
Cc1occc1C(=O)Nc1nnc(C(F)(F)F)s1	·	-20.6%	-1.8%	-5.0%	8.2%	-7.6%
O=C(Nc1ccccc1C(=O)Nc1nnc(C(F)(F)F)s1)c1ccccc1	2.62µM*	-2.0%	2.8%	?	1.17µM*	-31.9%
Cc1ccc(S(=O)(=O)NCC(c2ccco2)S(=O)(=O)c2ccccc2)cc1 (stereo not drawn)	?	1.2%	0.398µM*	?	-23.0%	-10.4%
CCN(CC)CC#CCOC(=O)C(O)(c1ccccc1)C1CCCCC1 (stereo not drawn)	?	-2.0%	-30.7%	-0.3%	?	75.2%
CN1CCN(C2=Cc3ccccc3Sc3cc(F)c(F)cc32)CC1	?	4.7%	-9.2%	-6.0%	6.57µM*	140.6%
Cn1nc(C(C)(C)C)cc1C(=O)O	9.28µM*	1.9%	-5.6%[57.1 µM]	-0.3%	11.6%	1.5%
Cc1ccc2c(C(=O)CN3CC(C)CC(C)C3)c(C)[nH]c2c1 (stereo not drawn)	?	-0.4%	14.1µM*	0.1%	?	-16.5%
Cc1cc(Br)ccc1NS(=O)(=O)c1c(C)[nH]c(=O)[nH]c1=O	5.22µM*	1.9%	10.5%	-3.7%	1.5%	-53.0%
O=C(Cc1cccs1)Nc1ccccc1F	12.9%	-2.5%	-2.3%	0.1%	-14.9%[0.00184 µM]	-1.9%
C=Cc1ccc(CN2C(=O)N(c3cccc(Cl)c3)S(=O)(=O)c3ccccc32)cc1	·	·	3.5%	-2.2%	·	·
c1ccc(N2CCN(c3ccccc3)C2c2ccncc2)cc1	·	-14.6%	-15.3%	1.1%	13.1µM*	-2.4%
CC(CS(=O)(=O)c1ccccc1[N+](=O)[O-])N1CCOCC1 (stereo not drawn)	18.7%	-0.2%	-6.0%	4.1%	11.7µM*	-16.3%
COc1nn(-c2ccccc2)c(=O)c(Cl)c1Cl	?	-8.8%	22.4µM*	?	-34.7%	-6.0%
CCOP(=O)(c1ccc(N(C)C)cc1)C(O)c1c(Cl)cccc1Cl (stereo not drawn)	?	-1.9%	-1.9%	?	?	0.0%
O=S(=O)(NCC(c1ccco1)S(=O)(=O)c1ccccc1)c1ccccc1 (stereo not drawn)	·	·	?	0.7%	·	·
COc1ccc(C2C(C#N)=C(N)Oc3cc4c(cc32)OCO4)cc1 (stereo not drawn)	14.7%	-3.0%	2.2%	-0.2%	?	-1.3%
SMILES	Pf growth 96h	SARS PLpro yeast	Sm TGR block	AmpC detergent	Pf growth 48h	AmpC inh no detg
Cc1ccc(CNc2nc3ccc(Cl)cc3n3nnnc23)cc1	·	·	2.3%	17.0%	·	·
CCOc1ccccc1CN1CCN(Cc2ccc3cccc(OC)c3n2)CC1CCO (stereo not drawn)	?	1.6%	25.1µM*	-1.6%	0.0%	139.0%
CCCCNS(=O)(=O)CCNCc1ccco1	·	10.2%	·	·	·	-9.2%
COc1ccc2[nH]c(C)c(C(=O)CN(C)CC3OCCO3)c2c1	10.5%	0.0%	25.1µM*	-8.2%	1.7%	-9.0%
CCOc1ccc(CN2CCN(CC3=Cc4cccc(OC)c4OC3)CC2CCO)cc1 (stereo not drawn)	?	-0.2%	-11.3%[57.1 µM]	-6.9%	10.4µM*	200.7%
CC1(C)CC(=O)C=C(c2ccc(I)cc2)C1	?	-0.9%	0.4%	2.2%	4.65µM*	-7.9%
CN1CCN(C2=Cc3cc(Cl)ccc3Sc3cc(F)ccc32)CC1	?	-26.6%	-4.3%	11.9%	4.65µM*	180.5%
O=C(c1ccc2c(c1)N(Cc1ccccc1)C(=O)c1ccccc1S2=O)N1CCC(Cc2ccccc2)CC1 (stereo not drawn)	·	·	3.9%	18.3%	·	·
CCN(CC)S(=O)(=O)c1ccc(NN=C(C#N)C#N)cc1	?	-26.5%	7.94µM*	2.7%	?	-48.2%
CC[N+](CC)(CC)CC[C@](O)(c1ccccc1)C1CCCCC1	5.73µM*	·	·	·	6.42µM*	·
COc1ccc2nc(SCC(=O)c3c(C)[nH]c4ccccc34)nc(C)c2c1	·	·	-1.6%	-1.6%	·	·
Cc1ccc(-c2nc(CS(=O)(=O)CC(=O)NC3CC3)c(C)o2)cc1	32.4%	2.1%	31.6µM*	3.7%	14.6%	29.7%
S=C(Nc1ccccc1)N1CCn2c1nc1ccccc12	2.62µM*	5.2%	-21.8%	?	5.1%	-19.1%
CCN(CC(=O)Nc1cccc(C(C)=O)c1)S(=O)(=O)c1ccccc1	9.28µM*	-0.7%	?	-3.8%	?	-11.1%
Cc1ccc(S(=O)(=O)NCC(=O)N(c2ccccc2)C(C(=O)NCc2ccccc2)c2ccco2)cc1 (stereo not drawn)	13.1µM*	4.9%	-7.1%	-1.1%	-15.3%	-7.3%
O=C(OC1CCCCC1=O)c1cc(S(=O)(=O)N2CCOCC2)ccc1F (stereo not drawn)	?	?	-1.4%	-10.9%	?	7.6%
